Assay results from the supplement of paper PMC6555819.

System: RARa homodimer (NR concentration 270 nM)
Experiment: PBM binding z-score (relative to random genomic background probes); higher = stronger binding; sequences stand for … in GC…GCGATTGACAGCGTAGAATGAAGG
Procedure, shortened: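 Antibodies against each partner of ligand-free nuclear receptor dimers (one per run) detected binding on custom Agilent 4×180K protein-binding microarrays after 1 h incubation. The double-stranded probes had 34-nt variable regions carrying direct-repeat seeds, single-nucleotide variants, half-site ablations and random human genomic background sequences. Binding z-scores, from regression-normalized fluorescence, use the random background probes as reference.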

First: ATTACAGGGTCATCGTAGGCCAGAGTACGCACAG
Second: ACTCGGAGGACAAAGGTCAGATCTACGCCAGTGA
The PBM binding z-score of the first is higher: 1.45 for the first, 1.42 for the second.

Going from TTACCAAGGTGAGCTGAGGTCGCTGATCCAACTC to CCTCGGAGGACAGAAGGTCTGAGCTGTCCGCTTT, the PBM binding z-score rises from -1.47 to -0.761.

Going from GCCTACGGGTCAAAGGTTATAGCATGAATAGAAT to TAGCCTAGGTCAGTGGGCCAGTATAGTACGCATC, the PBM binding z-score falls from 0.254 to -1.07.

First: CCTAGCAGGCCAATCTGGGGCACTCAAGGCTTGA
Second: GCTCGGAGGACCAGGTCAGAGCTTTGTCCGTAGA
The PBM binding z-score of the first is higher: -0.87 for the first, -0.985 for the second.

Going from GCTATTAGTTCAAAGGGCAACCGAATGATTCTCG to ACAGACAGGTGGTGAAGGTAACTCAGGCTATCAT, the PBM binding z-score falls from 1.11 to 0.517.

Compared with TCTAGTTGGTCAAAGTTCACACACTCGAAATGCG, TCACCAAGGTGAGCTGAGGTCGTTGATCCAACTC is lower in PBM binding z-score: 2.77 for the first, -0.943 for the second.

Compared with CCTGCTAGGTCAATGGGCAGCTAAAGCAGCTCGC, TCGAGTAGGTTAGTAGGGGCATTCAGCCAACATA is higher in PBM binding z-score: -0.679 for the first, 0.25 for the second.

Compared with TCGAGTAGGTTACCAATGGGGCATGCAGCTTTCT, TCGTGTAGGTTACCAATGGGGCATTCAGCTTTCT is higher in PBM binding z-score: -0.816 for the first, -0.0616 for the second.

First: TCAGACAGGTGAAGGTAACTGAGGTACGCAGTCG
Second: ATCTCTAGGTAAAGATAGTTCAGTGAATGCAAAT
The PBM binding z-score of the first is higher: 0.545 for the first, 0.47 for the second.

First: TCTAGTTGTTCACGGAGGTCACACACGACGGGTA
Second: TAGCCTAGCTCATGGGCCAGTATACCACGCGAAC
The PBM binding z-score of the first is higher: 1.31 for the first, -0.475 for the second.

Going from CAAACTAGGTCCAAGGTCAAAGTCGAGCCAACCA to ATCTCTAGGTAAGACTCAGTTTAGTGAAGAACGC, the PBM binding z-score falls from 1.6 to 1.22.

Compared with CGTCCAAGCTCAAGGTCAGTGAAAGAGACTCGAA, TAGCCTAGGTCATGCGGTCCAGTATAGTGTCGGC is lower in PBM binding z-score: 0.0805 for the first, -0.726 for the second.

Compared with ACTAGCAGGCCAAGTTAGGGTCACTCAAACAAAG, GGAACGAGGGCAAAGCTGATAGCATCTGTCGACG is lower in PBM binding z-score: -0.482 for the first, -0.822 for the second.

Compared with ATCTCAAGGTAACCAAGTTCAGTGAATGCCGAAC, CGAACTAGGTCATCCACGACAGTGAATACATTGA is higher in PBM binding z-score: 0.198 for the first, 0.664 for the second.

Going from CGAACGAGGGCATGTGTTGATAGCAAATGCCGAT to ACAGACAGGTGCTGAAGGTAACTCAGGCTATCAT, the PBM binding z-score falls from 0.149 to -0.406.

Compared with CCGACTGGGGCAAAGGTTACCGTACTCAGTACGA, GCTCGGAGTACAAGGTCAGAGCTTTGTCCGTAGA is lower in PBM binding z-score: -0.437 for the first, -0.729 for the second.

Going from TCTCGGAGGACACGAAAGTTCAGAGCTCGACATC to CCTCGGAGGACAGAAGGTCAGACCTGTCCGCTTT, the PBM binding z-score falls from 0.226 to -0.193.

Compared with ATCTCTAGGTAAAGTTCAGTCAAAGATCGATAGA, CCTTACGGATCAAGGTTATAGCACGGGTGGTACG is lower in PBM binding z-score: 1.68 for the first, 1.03 for the second.

Compared with AGAACGAGGGCACGCAGAGTTGATAGCAGAGTAG, TCTGCTCGGTCAACGATGGTCAGCTAATCTGCTA is lower in PBM binding z-score: -0.379 for the first, -0.906 for the second.

First: CCGGACAGGTGAAAGGTAACTCAGTCTGGTACGC
Second: CCTCGGAGGACAGAAGGTCACAGCTGTCCGCTTT
The PBM binding z-score of the first is lower: -0.413 for the first, 1.25 for the second.
